SMILES strings stand for the structures.

Assay type in all cases: functional
In assay [1] the test system is Plasmodium falciparum. The assay is described as follows: GSK_TCMDC: Inhibition of Plasmodium falciparum 3D7 in whole red blood cells, using parasite LDH activity as an index of growth. Test compounds present at 2uM.
Assay [2] relates to Plasmodium falciparum. The assay is described as follows: GSK_TCMDC: Inhibition of Plasmodium falciparum Dd2 in whole red blood cells, using parasite LDH activity as an index of growth. Test compounds present at 2uM.
In another assay the test system is HepG2. The assay is described as follows: GSK_TCMDC: Percent inhibition of human HepG2 cell line. Test compounds present at 10uM.

With `COc1cc(NCCCNC(=O)c2ccc(Cl)c(Cl)c2)nc2ccccc12`, the Inhibition with Plasmodium falciparum [1] is reported as 99%; with Plasmodium falciparum [2] it was 100%; with HepG2, 48%.

Take `Cc1cccc2nc(-c3ccc(-c4cccc(CN5CCC(C(N)=O)CC5)c4)cc3)[nH]c12.O=C(O)C(F)(F)F`: the Inhibition in the assay with Plasmodium falciparum [1] is given as 87%; in the assay with Plasmodium falciparum [2], 16%; with HepG2, 9%.

Regarding `O=C(Nc1ccc(-c2nc3ccccc3[nH]2)cc1)C1CCN(Cc2ccc(F)cc2)CC1`, the Inhibition in the assay with Plasmodium falciparum [1] is 100%; with Plasmodium falciparum [2] it was 91%; in the assay on HepG2 it was 13%.

On to `Nc1ccc(-c2ccc3ccnc(N)c3c2)cc1`, for which the Inhibition with Plasmodium falciparum [1] is listed as 100%; with Plasmodium falciparum [2] it was 68%; in the assay with HepG2, 38%.

`CS(=O)(=O)CCNCc1cccc(-c2cc3c(Nc4ccc(OCc5cccc(F)c5)c(Cl)c4)ncnc3s2)c1.O=C(O)C(F)(F)F`: the Inhibition in the assay on Plasmodium falciparum [1] stood at 100%; with Plasmodium falciparum [2], 97%; with HepG2 it was 5%.

For the compound `CC(C)(CNC(=O)C1CCN(Cc2ccc(Cl)cc2)CC1)c1nc(-c2ccc(Cl)c(O)c2)c(-c2ccncc2)[nH]1.Cl`, the Inhibition in the assay on Plasmodium falciparum [1] was determined as 100%; in the assay on Plasmodium falciparum [2], 83%; in the assay with HepG2, 36%.

With `O=C(O)C(F)(F)F.c1cc(CN2CCc3ccccc3CC2)cc(-c2c[nH]c3nc(NC4CCCC4)ncc23)c1`, the Inhibition in the assay with Plasmodium falciparum [1] was 99%; in the assay on Plasmodium falciparum [2] it was 49%; in the assay on HepG2, 31%.

On to `Cc1cc(NCCc2ccccc2)nc(NC(=N)Nc2ccc(Cl)cc2)n1`, for which the Inhibition in the assay with Plasmodium falciparum [1] is recorded as 100%; in the assay on Plasmodium falciparum [2], 100%; in the assay on HepG2, 7%.

`Cc1ccc(O)cc1Nc1ccnc2cc(-c3ccc(CN4CCCCC4)o3)ccc12`: the Inhibition in the assay with Plasmodium falciparum [1] was determined as 100%; in the assay with Plasmodium falciparum [2], 99%; with HepG2, 16%.

Consider `COc1cc(OC)c2c(c1Cl)O[C@]1(C2=O)C(=O)C(Cc2ccccc2)(Cc2ccccc2)C(=O)C[C@H]1C`, for which the figures for the Inhibition with Plasmodium falciparum [1], in the assay on Plasmodium falciparum [2] and with HepG2 were 90%, 45% and 0%, respectively.

Turning to `CC(C)(C)CCN1CCC(CNC(=O)c2cc(-c3cccc(Cl)c3)cs2)C1.O=C(O)C(F)(F)F` (stereo unspecified), the Inhibition in the assay with Plasmodium falciparum [1] came to 99%; in the assay with Plasmodium falciparum [2], 13%; with HepG2 it was 50%.

For `CCCN(CCC)CCCN(CCCN(CCC)CCC)c1cc(C)nc(Nc2ccc(Cl)cc2)n1.Cl`, the Inhibition in the assay with Plasmodium falciparum [1] is given as 100%; with Plasmodium falciparum [2] it was 100%; in the assay with HepG2 it was 34%.

Turning to `CN1CCC(C(=O)N(Cc2ccc(-c3ccc(CNCCc4ccccc4)cn3)cc2)Cc2cccc(F)c2)CC1.O=C(O)C(F)(F)F`, the results for the Inhibition with Plasmodium falciparum [1], with Plasmodium falciparum [2] and in the assay with HepG2 were 90%, 80% and 30%, respectively.

For the compound `CN(C)CCCOc1ccc(CN2CC[C@H](NC(=O)c3ccc(Cl)c(Cl)c3)C2)cc1Cl.O=C(O)C(F)(F)F`, the Inhibition with Plasmodium falciparum [1] is 100%; with Plasmodium falciparum [2], 35%; in the assay on HepG2 it was 65%.

Take `O=C(O)C(F)(F)F.O=[N+]([O-])c1cccc(CNCC2CCN(CC3CCCCC3)CC2)c1`: the Inhibition is reported as 90% with Plasmodium falciparum [1], 14% in the assay with Plasmodium falciparum [2] and 11% in the assay on HepG2.

As to `CN1CCN(CCCN(Cc2ccc(-c3cccc(CNC4CCCC4)c3)cc2)C(=O)Nc2ccccc2)CC1.O=C(O)C(F)(F)F`, the values for the Inhibition in the assay with Plasmodium falciparum [1], in the assay on Plasmodium falciparum [2] and with HepG2 were 92%, 76% and 28%, respectively.

Turning to `COc1cc(NC(=O)C(c2ccc(Cl)cc2)C(C)C)cc(OC)c1` (stereo unspecified), the Inhibition with Plasmodium falciparum [1] was 99%; in the assay on Plasmodium falciparum [2], 98%; in the assay with HepG2, 5%.

Turning to `CC(=O)Nc1ccc(C(=O)Nc2cccc(-c3cccc(-c4nc5cc(F)ccc5[nH]4)c3)c2)cn1`, the Inhibition in the assay on Plasmodium falciparum [1] came to 99%; with Plasmodium falciparum [2], 98%; in the assay with HepG2 it was 0%.

As to `O=C(C=Cc1ccc(Cl)c(Cl)c1)NC1CCN(CCc2ccccc2)CC1.O=C(O)C(F)(F)F`, the Inhibition came to 97% with Plasmodium falciparum [1], 13% with Plasmodium falciparum [2] and 6% in the assay with HepG2.

Regarding `O=C(Nc1cccc(N2CCC(NCCCc3ccncc3)CC2)c1)c1cccc(C(F)(F)F)c1`, the Inhibition in the assay with Plasmodium falciparum [1] is on record as 96%; with Plasmodium falciparum [2] it was 50%; in the assay on HepG2, 11%.

Consider `CC(C)(C)C(=O)Nc1ccccc1Oc1ccc(Cl)cc1`, for which the figures for the Inhibition with Plasmodium falciparum [1], in the assay with Plasmodium falciparum [2] and in the assay on HepG2 were 92%, 96% and 54%, respectively.

As to `CC(=O)Nc1csc(-c2cnc(/C=C(\C)C[C@@H]3OC[C@H](C[C@@H]4O[C@H]4[C@@H](C)[C@H](C)O)[C@@H](O)[C@H]3O)o2)c1`, the Inhibition in the assay with Plasmodium falciparum [1] was determined as 94%; in the assay with Plasmodium falciparum [2], 8%; in the assay with HepG2 it was 1%.

As for `O=C(N[C@@H](CC1CCCCC1)C(=O)NCCN1CCCC1)c1ccc(O)c(-c2ccc(Cl)c(Cl)c2)c1`, the Inhibition in the assay with Plasmodium falciparum [1] was determined as 99%; in the assay on Plasmodium falciparum [2], 99%; in the assay on HepG2, 16%.

`CN(c1ccc(NC(=O)c2ccc(F)cc2)cc1)C1CCN(Cc2cccc(F)c2)C1.O=C(O)C(F)(F)F` (stereo unspecified): the values for the Inhibition in the assay with Plasmodium falciparum [1], in the assay with Plasmodium falciparum [2] and in the assay with HepG2 were 81%, 74% and 3%, respectively.

Take `CCOc1ccc2nc(C)cc(N/N=C/c3cccc([N+](=O)[O-])c3)c2c1`: the Inhibition in the assay on Plasmodium falciparum [1] was 100%; in the assay on Plasmodium falciparum [2] it was 93%; in the assay on HepG2, 7%.

Consider `Cc1c(C)c2c(c(C)c1O)CC[C@@](C)(C(=O)N1CCC(CCN3CCC(c4c[nH]c5ccccc45)CC3)CC1)O2`, for which the results for the Inhibition with Plasmodium falciparum [1], in the assay with Plasmodium falciparum [2] and in the assay with HepG2 were 98%, 91% and 37%, respectively.

On to `CCCC1N=C(N)N=C(N)N1c1ccc(Cl)cc1.Cl` (stereo unspecified), for which the Inhibition is 96% with Plasmodium falciparum [1], 0% in the assay with Plasmodium falciparum [2] and 14% in the assay with HepG2.

These data come from ChEMBL document CHEMBL1157539, “Thousands of chemical starting points for antimalarial lead identification” (Nature, 2010).
